Bioassay records: PubChem BioAssay, National Center for Advancing Translational Sciences (NCATS)
Shown are actives, neighbours in structure and some others; about 21% of the full set was active somewhere.
Gal4-VP16 FLuc – Gal4-VP16 reporter inhibition counter-screen; Drosophila S2 Gal4-VP16 UAS-luciferase, luminescence, 20 h; Potency, µM (series often up to 53.6 µM), inactives show at the top dose activity, negative = inhibition, hits mostly inhibitors; 310,000 tested, 3.5% active; AID 2546;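 note: Gal4-VP16 expression switched on by copper sulfate through the metallothionein promoter; potency is the fitted concentration of half-maximal effect; nearly all actives have a fitted effect of over 50% in size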
ELG1 repair inh – blocks ELG1-dependent DNA repair in HEK293T cells. Potency, µM (top dose mostly 46.1 µM), for the others: top-dose activity change, negative = inhibition, usual class: inhibitors. HEK293T ELG1-luciferase reporter, luminescence, 16 h; DNA damage induced by 5-fluorouridine. 330,000 tested, 2.3% active; note: potency is the fitted concentration of half-maximal effect; nearly all actives have a fitted effect of over 55% in size
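Luminescence from the luciferase reporter, measured 30 min after ONE-Glo reagent at room temperature, was the read-out. Beforehand, 2,000 cells per well were exposed for 16 hr at 37 °C to 5-fluorouridine together with compound or vehicle.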
DT40 TDP1 no CPT – qHTS for Inhibitors of human tyrosyl-DNA phosphodiesterase 1 (TDP1): qHTS in cells in absence of CPT. DT40 Tdp1-/- hTDP1 cells, no CPT, ATP luminescence, 48 h. Potency, µM (titrated, usually from 46.2 µM), for inactives: at the highest dose activity change, negative = growth inhibition, most hits filed as inhibitors. 420,000 tested, 15% active. AID 686978, 2013; note: potency is the fitted concentration of half-maximal effect; nearly all actives have a fitted effect of over 55% in size
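DT40 Tdp1-/-;hTDP1 cells, no CPT (DMSO vehicle only), 400 cells/well; compounds pin-transferred; ≥48 hr, 37 °C; CellTiter-Glo 30 min RT dark, luminescence read.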
DT40 TDP1 CPT – growth inhibition of DT40 Tdp1-/-;hTDP1 cells with camptothecin (screen for TDP1 inhibitors); chicken DT40 Tdp1-/-;hTDP1 cells + 20 nM CPT, ATP luminescence, 48 h; Potency, µM (top dose mostly 46.2 µM), without a hit: top-dose activity change, negative = growth inhibition, usual class: inhibitors; 420,000 tested, 12% active; note: potency is the fitted concentration of half-maximal effect; nearly all actives have a fitted effect of over 55% in size
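Cell growth measured by CellTiter-Glo luminescence after a minimum 48 h, 37 C compound exposure with 20 nM CPT in Tdp1-knockout DT40 cells stably expressing hTDP1, seeded 400/well; qHTS titration format.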
RORgamma inh – ROR gamma (mouse) transcription inhibition; P51450; Drosophila S2 Gal4-RORgamma UAS-luciferase reporter, 20 h; Potency, µM (top dose mostly 53.6 µM), for the others: at the highest dose activity change, negative = inhibition, hits mostly inhibitors; 310,000 tested, 5.4% active; note: potency is the fitted concentration of half-maximal effect; nearly all actives have a fitted effect of over 60% in size
Target sequence (P51450 whole entry, looked up, the tested form may be a part): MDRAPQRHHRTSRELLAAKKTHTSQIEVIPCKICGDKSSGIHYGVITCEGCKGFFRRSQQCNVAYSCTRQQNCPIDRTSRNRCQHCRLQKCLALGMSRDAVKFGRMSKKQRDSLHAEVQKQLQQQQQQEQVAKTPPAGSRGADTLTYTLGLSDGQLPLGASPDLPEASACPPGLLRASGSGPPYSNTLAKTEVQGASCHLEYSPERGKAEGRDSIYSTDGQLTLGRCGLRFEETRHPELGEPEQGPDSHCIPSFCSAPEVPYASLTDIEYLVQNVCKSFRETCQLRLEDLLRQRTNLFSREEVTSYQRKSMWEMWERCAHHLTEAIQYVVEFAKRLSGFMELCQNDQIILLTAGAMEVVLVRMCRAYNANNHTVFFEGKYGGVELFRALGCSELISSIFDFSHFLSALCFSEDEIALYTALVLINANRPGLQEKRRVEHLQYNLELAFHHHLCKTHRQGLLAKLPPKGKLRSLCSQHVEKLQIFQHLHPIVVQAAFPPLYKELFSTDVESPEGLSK
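Schneider cells (Drosophila), stable Gal4 DBD–ROR gamma + UAS-luc; 1 hr cmpd preincubation; Cu2+ induction 700 uM final; 20 hr ambient; luminescence.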
IL1B secr inh – inhibitors of inflammasome signaling (IL-1 beta secretion); THP-1 LPS/ATP IL-1B secretion, AlphaLISA, 16 h; stronger effect = lower value; activity change, % at 57.5 µM; 360,000 tested, 4.7% active; in the data active = activity change below about -50%; inconclusive = mostly about -30% to -49%
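THP-1 cells pretreated 1 hr with compounds (up to 57.5 uM final), then stimulated with LPS (250 ng/mL final) plus ATP (1.25 mM final); secreted IL-1B measured by AlphaLISA after 16 hr, decreased signal indicating inhibition.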
* marks the source's active call; other numbers are inactive results; ? = inconclusive; . = no result shown; [ ] = another dose, or the depositor's remark. Unless noted, calls come from the whole dose curve; as a rule, active = well fitted curve in the direction sought with a large enough effect; inconclusive = small, poorly fitted or top-dose-only effect, or another doubt; inactive = no such curve, though single readings can be large; an effect the other way counts as inactive or inconclusive. % is set by controls: 0 for no effect and ±100 for the full control effect.

SMILES	Gal4-VP16 FLuc	ELG1 repair inh	DT40 TDP1 no CPT	DT40 TDP1 CPT	RORgamma inh	IL1B secr inh
Cc1cc(S(=O)(=O)N2CCCC2)ccc1OCC(=O)N1CCCCC1	6%	0%	?	-13%	-19%	21
CCOC(=O)c1sc2nc(C)nc(SCC(=O)N(CC)C3CCS(=O)(=O)C3)c2c1C (stereo not drawn)	0%	16µM*	-25%	?	13%	22
Cc1ccc(C(=O)c2c3ccccc3[n+]([O-])n2CCC(=O)O)cc1	.	?	-4%	-13%	.	-1
COc1ccc(CNc2nc(NCc3ccc(OC)cc3)n(C(C)=O)n2)cc1	11%	-2%	-1%	-11%	21%	0
Cc1c2cnn(CC(=O)NCCCN3CCCCC3)c(=O)c2c(C)n1Cc1ccccc1	-2%	?	-24%	-19%	-10%	-22
Cc1cccc(NC(=O)CC2Nc3cccc4cccc(c34)NC2=O)c1 (stereo not drawn)	-1%	-5%	?	16µM*	31%	10
COc1ccc(CN2C(=O)C(CC(=O)NCc3cccc4ccccc34)CC(C(=O)N(C(C)C)C(C)C)=C2C)cc1 (stereo not drawn)	.	.	?	?	.	-70*
O=C(C[n+]1ccccc1Br)c1ccc(O)c(O)c1	.	.	-6%	12%	.	.
O=S(=O)(NCCC1=CCCCC1)c1ccc(F)cc1	-4%	-2%	-3%	-25%	41%	0
O=C(c1ccco1)N1CCN(C(=O)c2cnn3c(C(F)(F)F)cc(-c4cccs4)nc23)CC1	-11%	5.8µM*	?	-24%	-6%	-13
Cn1c(CCNC(=O)c2ccco2)nc2cc(NC(=O)COc3ccc(Cl)cc3)ccc21	.	.	-9%	3%	.	.
Cc1cc2cc3c(cc2nc1SCc1ccc(C(=O)O)cc1)OCCO3	-3%	?	-23%	-1%	22%	-16
O=C(Nc1ccncc1)C1CCN(S(=O)(=O)c2ccccc2C(F)(F)F)CC1	-14%	?	26µM*	15µM*	16%	22
CN(Cc1ccccc1)C(=O)c1csc([C@@H]2O[C@H](CO)[C@@H](O)[C@H]2O)n1	.	.	-3%	-25%	.	-12
CC(C)N1CCC1(C)C(=O)Nc1nccc2cccnc12 (stereo not drawn)	.	.	5.2µM*	4.1µM*	.	0
CCS(=O)(=O)Nc1ccc(C2=NN(C(=O)c3ccco3)C(c3ccc(C)cc3)C2)cc1 (stereo not drawn)	18µM*	?	20µM*	?	-21%	-10
COc1ccccc1-c1cncnc1NCc1cccc(C)c1	1%	.	21µM*	?	-45%	.
S=C(NCCNC(=S)Nc1ccccc1Cl)Nc1ccccc1Cl	-15%	?	?	-68%	?	?
O=c1c(-c2ccc(O)cc2)coc2c(C3OC(CO)C(O)C(O)C3O)c(O)ccc12 (stereo not drawn)	-7%	.	-4%	-7%	-7%	.
CCCNC(=O)C1(C)CCN(C(=O)Cc2ccc3ccccc3c2)C1 (stereo not drawn)	.	.	?	?	.	0
FC(F)(F)c1cc(NC(=S)Nc2ccc3ccccc3c2)cc(C(F)(F)F)c1	14µM*	.	.	.	?	.
O=C(NCCCN1CCN(c2ccccc2)CC1)C1CCCN(c2ncnc3c2nc2n3CCCCC2)C1 (stereo not drawn)	5%	?	?	23µM*	-33%	10
CCOc1ccccc1NC(=O)Cn1c(=O)n(-c2ccc(C)c(C)c2)c(=O)c2oc3ccccc3c21	.	.	?	-16%	.	.
Cc1ccc(C(=O)N/C(=C/c2cccnc2)C(=O)N2CCCCCC2)cc1	3%	2%	10%	6%	?	-2
Clc1ccc(OCc2nnc3n2N=C(c2ccc4c(c2)OCCO4)CS3)c(Cl)c1	.	?	12µM*	9.2µM*	4%[0.365 µM]	4
